Screening results from PubChem BioAssay.
hgDAF-12 ag: hgDAF-12 agonism, primary luciferase screen; HEK293 GAL4-hgDAF12 UAS-luciferase reporter, agonist luminescence; normalized to butyrate control; activation, % at 6.8 µM; 1.8% of 370,000 active; AID 687014;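 active = activation above a cutoff set at the mean of all screened compounds plus 3 SD, cut at about 10% in these data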;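 note: 0% = DMSO wells and 100% = sodium butyrate wells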
DAX1 inh-1: blocks DAX1 repression of SF-1 activated StAR promoter | AID 652010 | HEK293T StAR-luciferase reporter, SF-1/DAX-1 repression relief | 1.1% of 370,000 active | inhibition, % at 6.8 µM;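 active = inhibition above the mean over all tested compounds plus 3 SD, cut at about 3.6% in these data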;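 note: 0% = DAX-1 cells with DMSO and 100% = cells lacking DAX-1 with DMSO; higher inhibition means more luminescence from relief of DAX-1 repression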
DAX1 inh-2: NR0B1 (DAX1) inhibition. AID 504766. inhibition, % at 6.75 µM. HEK293 Gal4-DAX1 luciferase reporter, luminescence. 0.99% of 340,000 active. P51843;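 active = inhibition above the mean over all tested compounds plus 3 SD, cut at about 4.2% in these data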;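 note: 0% = DAX1-transfected cells with DMSO and 100% = empty-vector control cells with DMSO; inhibition shows as a rise in luminescence from relieved DAX1 repression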
Target sequence (P51843 207-470 limits assumed): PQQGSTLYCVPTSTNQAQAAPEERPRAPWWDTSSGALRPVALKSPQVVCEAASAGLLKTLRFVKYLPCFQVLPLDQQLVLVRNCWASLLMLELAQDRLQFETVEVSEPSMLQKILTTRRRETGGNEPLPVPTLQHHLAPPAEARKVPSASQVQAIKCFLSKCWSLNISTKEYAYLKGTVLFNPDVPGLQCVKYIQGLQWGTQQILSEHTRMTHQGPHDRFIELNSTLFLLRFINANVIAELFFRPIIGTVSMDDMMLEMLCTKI
hcDAF12 agonist: activates DAF-12 receptor from parasite H. contortus. 1.4% of 370,000 active. activation, % at 6.8 µM. AID 652067. HEK293 hcDAF-12 lit1-tk-luc reporter, luminescence; 0% DMSO, 100% Δ7-dafachronic acid;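 active = activation above the mean of all tested compounds plus 3 SD, cut at about 5.5% in these data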;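 note: 100% = response to 3 µM Δ7-dafachronic acid high control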
ssDAF12 agonist: activates DAF-12 receptor from parasite S. stercoralis; activation, % at 6.8 µM; HEK293 ssDAF-12/GRIP1 lit1-tk-luc reporter, luminescence; % of 3 µM dafachronic acid response; 1% of 370,000 active; AID 652126;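 active = activation above the mean over all tested compounds plus 3 SD, cut at about 0.9% in these data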;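 note: 0% = DMSO-only wells and 100% = 3 µM delta7-dafachronic acid wells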
SMARCA2 activ: activators of SMARCA2 function | MG213 cells, MMTV-luciferase reporter, dexamethasone, overnight | activation, % at 9.1 µM | 1% of 370,000 active | AID 652017; in the data active = activation above about 7.8%;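 note: 0% = vehicle wells and 100% = reference activator wells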
Numbers without * were called inactive; . = no result given. A selection: hits, their analogues and other compounds. The true share with any hit is near 4.8%.

SMILES	hgDAF-12 ag	DAX1 inh-1	DAX1 inh-2	hcDAF12 agonist	ssDAF12 agonist	SMARCA2 activ
Nc1[nH]c(C(=O)c2ccccc2)c(-c2ccc(Cl)cc2)c1C(=O)c1c[nH]c2ccc(F)cc12	-1.0	0.3	.	2.1	-0.7	3.3
CSc1nsc(SCC(=O)Nc2ccc(OC(C)=O)cc2)n1	11.0*	1.6	3.1	1.4	-0.5	-0.1
Cc1ccc(C)c(NC(=O)CSc2nccn2Cc2ccco2)c1	4.5	-0.7	1.3	2.8	-1.0	3.7
COc1cccc(C(=O)N[C@H](C(=O)N2CCC[C@H]2C(=O)NCc2ccccc2)C(C)C)c1	1.7	-1.5	.	0.9	-1.0	7.2
O=C(COC(=O)/C=C/c1cccc(F)c1)Nc1ncccn1	0.6	0.2	-1.6	0.3	-1.3	-4.8
CN(C)/C=C/C(=O)c1cccc(Oc2ncccn2)c1	-3.6	0.0	4.6*	0.7	-1.1	1.9
CCCc1nc2c3ccccc3ccn2c1CC1CCCCC1	6.2	0.9	.	6.2*	0.3	-1.9
Cc1cccc(-c2cccc3c4c([nH]c23)[C@@H]2C[C@H](N(C)C(=O)OCc3ccccc3)[C@H]([C@H](C)O)CN2CC4)c1	-1.1	-1.1	.	-2.4	-1.6	-5.4
COCCn1c(C)cc(C(=O)CSc2nc3ccccc3s2)c1C	-7.4	-0.8	-3.1	-2.1	-1.6	-8.1
CCOc1ccc(Nc2n[nH]c(=S)s2)cc1	11.8*	3.5	1.0	2.8	0.1	2.6
O=C(NCCOc1ccccc1)C1CCCCC1	6.4	4.1*	0.6	0.7	-1.3	-0.1
O=C1CCCC(=O)C1=C1SCCCS1	-0.4	0.1	4.5*	0.5	-1.1	-0.7
O=C(NCSc1ccncn1)c1ccccc1	1.8	-0.2	4.9*	-1.3	-1.5	-2.6
c1ccc(-c2nc3c4ccccc4ccn3c2CN2CCCCC2)cc1	3.6	0.1	0.9	3.0	0.1	-2.0
COc1ccc(O)c(/C=N/n2c(-c3ccco3)csc2=Nc2cccnc2)c1	0.3	0.2	-0.4	0.0	-0.8	-2.8
O=C(N[C@H](C(=O)N1CCC[C@H]1C(=O)NCCc1ccccc1Cl)c1ccccc1)c1ccc(Cl)cc1Cl	-1.5	-0.7	.	0.2	-1.2	-0.9
O=C(CSc1nc2ccccc2[nH]1)c1c[nH]c2ccccc12	2.5	-0.1	0.9	-2.0	-1.8	-0.7
Oc1c(Cl)cc(Cl)c2cccnc12	0.1	-0.3	-0.6	3.2	-0.7	2.4
COc1cc(/C=C2/CC/C(=C/c3ccc(O)c(OC)c3)C2=O)ccc1O	-3.0	-0.4	0.2	-1.6	-1.6	-2.8
C[C@H](NC(=O)c1ccco1)C(=O)Nc1nnc(SCc2ccccc2)s1	1.3	3.7*	0.4	0.9	-0.6	-1.7
O=C(CCc1nc2ccccc2c(=O)[nH]1)N1CCCc2ccccc21	2.4	1.9	0.5	5.6*	1.3*	-0.2
COC(=O)[C@]1(CNC(C)=O)CC(=O)N(Cc2ccc(Cl)cc2)[C@@H]1c1ccc(OC)cc1	-1.8	0.1	.	1.2	-0.7	-4.7
CCN(C(=O)COC(=O)Cc1c[nH]c2ccccc12)C1CCS(=O)(=O)C1 (stereo not given)	1.6	-0.1	-0.5	6.1*	1.2*	-3.8
CCN(CC)C(=O)CCCSc1nnc(Nc2ccccc2F)s1	12.7*	1.5	-0.2	2.1	-0.8	7.7
Cc1nnc(N/N=C/c2ccc(-c3ccc(Br)cc3)o2)n1N	-0.2	-2.5	-0.4	-1.3	-1.8	1.1
SMILES	hgDAF-12 ag	DAX1 inh-1	DAX1 inh-2	hcDAF12 agonist	ssDAF12 agonist	SMARCA2 activ
O=C(CSc1ccc(-c2ccccn2)nn1)c1ccccc1	9.3	0.2	4.6*	2.4	-0.6	2.9
CCc1ccc(CNCC(=O)N2CCC3(CC2)OCCO3)s1	2.8	1.2	.	1.5	-0.3	2.8
CCc1ccccc1NC(=O)c1cc(-c2cccc(O)c2)on1	11.1*	1.1	2.2	-2.1	-0.9	-2.9
C=CCn1c(SCC(=O)N2CCCC2)nc2c([nH]c3ccccc32)c1=O	0.7	1.0	0.3	6.3*	1.0*	-1.8
COc1ccc(NC(=O)CSc2nnc(NC(=O)C3CCC3)s2)cc1	-0.2	-0.1	0.2	-1.8	-1.2	-2.5
COc1ccc(C2(C)CC(C)(C)Nc3ccccc32)cc1 (stereo not given)	1.0	0.1	-0.3	-0.2	-1.5	-1.6
O=C1C2CCC(C2)C1CN1CCOCC1 (stereo not given)	-2.1	0.2	-1.4	2.7	1.8*	-1.0
O=C(NCc1ccccc1)C(c1ccccc1)n1c(=O)c(-c2cc3ccccc3[nH]2)nc2ccccc21 (stereo not given)	4.1	2.1	.	3.5	0.3	-3.8
COc1cc(/C=N/NC(N)=S)ccc1OC(=O)c1ccc(C)cc1	0.1	-0.7	1.6	-0.6	-0.7	-3.0
O=C(O)COc1ccc(Br)cc1/C=N\Nc1ccccn1	.	.	4.7*	.	.	.
Cc1ccccc1N=C1Nc2ccccc2CS1	11.0*	0.5	0.8	2.5	0.3	3.5
COc1ccccc1NC(=O)Nc1nc(CC(=O)NCc2cccnc2)cs1	-0.1	0.3	4.8*	-1.1	-0.6	-1.9
Fc1ccc(-c2nc3c4ccccc4ccn3c2CC2CCCCC2)cc1	3.9	1.7	.	6.4*	1.6*	3.5
CCCCCCOc1ccc(/C(N)=N/O)cc1	10.8*	-0.5	2.7	4.0	-1.1	5.0
COc1cccc(/C=N/Nc2nccnc2Cl)c1O	3.6	-3.2	-7.5	2.2	-0.4	-0.2
Cc1occc1C(=O)Nc1nccs1	0.0	0.9	-0.2	0.1	-0.5	3.2
CC(C)Oc1cccc(-c2n[nH]c(=S)n2N=Cc2cccc([N+](=O)[O-])c2)c1	-2.9	-0.8	.	-1.5	-1.0	3.3
CCOc1ccc(NS(=O)(=O)c2ccc(NS(C)(=O)=O)cc2)cc1	-1.2	-0.1	1.0	-1.4	-1.0	0.1
C=CC[C@@]1(c2ccccc2)Oc2ccccc2-c2nc3ccccc3nc21	-2.2	-0.6	.	-2.1	-1.6	-0.7
O=C(Nc1ccc(Br)cc1)c1ccc2c(c1)OCO2	13.0*	2.9	2.0	6.5*	0.4	3.6
O=C(CN1C(=O)C2CCCCC2C1=O)OCn1nnc2ccccc2c1=O (stereo not given)	0.8	-0.4	6.4*	0.6	-1.8	0.3
CC(=O)c1csc(COc2ccc(Cl)cc2)n1	7.8	2.4	9.3*	3.0	-0.2	5.9
